Where “and” joins values, the source holds several entries; their conditions need not be identical. Equal entries are not always repeated. Hit rate of the full screen: of about 5,500 compounds, about 2,000 (36%) were called active. Inconclusive results (about 18%) are left out. Rule as the data show it: active = normalized growth mostly below about 0.91 (no sharp cut-off); inconclusive = no clear call, values can overlap the other calls; inactive = mostly above about 0.92. Some of the results follow.
Experiment: chemical genetic growth profiling, strain panel (AID 1159580);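 also: tested at 20 µM; growth read once vehicle control cultures reached saturation at 30 °C; 1 = growth at the plate median or of vehicle wells; lower values mean less growth of the strain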
Conditions: S. cerevisiae deletion strains, growth OD

Measured: normalized growth

O=C(OCc1ccccc1)c1ccccc1
0.789 (active) and 0.886 (inactive): locus YJL095W, strain BCK1, stronger effect = lower value
inactive: locus YAL021C, strain ccr4, stronger effect = lower value 1.02 | locus YAL026C, strain drs2, stronger effect = lower value 0.93 | locus YAL030W, strain snc1, stronger effect = lower value 0.967 | locus YBL061C, strain skt5, stronger effect = lower value 0.966 | locus YBR009C, strain hhf1, stronger effect = lower value 0.954 | locus YBR021W, strain FUR4, stronger effect = lower value 1 | locus YBR023C, strain chs3, stronger effect = lower value 0.942 | locus YBR171W, strain sec66, stronger effect = lower value 0.927 | locus YBR229C, strain ROT2, stronger effect = lower value 0.994 | locus YBR231C, strain swc5, stronger effect = lower value 0.995 | locus YBR279W, strain paf1, stronger effect = lower value 0.979 | locus YCL011C, strain gbp2, stronger effect = lower value 0.978 | locus YCL016C, strain dcc1, stronger effect = lower value 0.947 | locus YCL029C, strain bik1, stronger effect = lower value 0.969 | locus YCL061C, strain MRC1, stronger effect = lower value 0.958 | locus YCL069W, strain vba3, stronger effect = lower value 0.966 | locus YCR088W, strain abp1, stronger effect = lower value 0.946 | locus YDL005C, strain med2, stronger effect = lower value 0.981 | locus YDL035C, strain GPR1, stronger effect = lower value 0.961 | locus YDL040C, strain nat1, stronger effect = lower value 0.978 | locus YDL074C, strain BRE1, stronger effect = lower value 0.95 | locus YDL101C, strain DUN1, stronger effect = lower value 0.939 | locus YDL134C, strain PPH21, stronger effect = lower value 0.926 | locus YDL185W, strain tfp1, stronger effect = lower value 0.986 | locus YDL192W, strain arf1, stronger effect = lower value 0.973 | locus YDR001C, strain nth1, stronger effect = lower value 0.943 | locus YDR069C, strain doa4, stronger effect = lower value 1.01 | locus YDR101C, strain arx1, stronger effect = lower value 0.96 | locus YDR159W, strain sac3, stronger effect = lower value 0.951 | locus YDR162C, strain NBP2, stronger effect = lower value 0.941 | locus YDR195W, strain ref2 1.02 | locus YDR297W, strain sur2, stronger effect = lower value 0.961 | locus YDR318W, strain mcm21, stronger effect = lower value 0.948 | locus YDR334W, strain swr1, stronger effect = lower value 0.977 | locus YDR335W, strain msn5, stronger effect = lower value 0.95 | locus YDR388W, stronger effect = lower value 0.97 | locus YDR392W, strain spt3, stronger effect = lower value 0.764 | locus YEL003W, strain gim4, stronger effect = lower value 0.959 | locus YEL037C, strain rad23, stronger effect = lower value 0.97 | locus YEL061C, strain CIN8 (second series), stronger effect = lower value 0.925 | locus YEL061C, strain CIN8, stronger effect = lower value 0.988 | locus YER015W, strain faa2, stronger effect = lower value 0.966 | locus YER016W, strain bim1, stronger effect = lower value 0.973 | locus YER110C, stronger effect = lower value 0.975 | locus YER111C, strain swi4, stronger effect = lower value 0.957 | locus YER155C, strain BEM2, stronger effect = lower value 0.98 | locus YER167W, strain BCK2, stronger effect = lower value 0.942 | locus YFR010W, strain ubp6, stronger effect = lower value 1.01 | locus YGL078C, strain dbp3, stronger effect = lower value 0.943 | locus YGL086W, strain mad1, stronger effect = lower value 0.959 | locus YGL167C, strain pmr1, stronger effect = lower value 0.965 | locus YGL173C, strain kem1, stronger effect = lower value 0.927 | locus YGL227W, strain vid30, stronger effect = lower value 0.96 | locus YGL240W, strain doc1, stronger effect = lower value 0.968 | locus YGL248W, strain PDE1, stronger effect = lower value 0.944 | locus YGL253W, strain hxk2, stronger effect = lower value 0.972 | locus YGR135W, strain pre9, stronger effect = lower value 0.949 | locus YGR229C, strain SMI1, stronger effect = lower value 0.852 | locus YGR252W, strain gcn5, stronger effect = lower value 0.923 | locus YHR027C, strain rpn1, stronger effect = lower value 0.979 | locus YHR030C, strain SLT2, stronger effect = lower value 0.953 and 0.899 | locus YHR079C, strain IRE1 (second series), stronger effect = lower value 0.969 | locus YHR079C, strain IRE1, stronger effect = lower value 0.902 | locus YHR094C, strain hxt1, stronger effect = lower value 0.967 | locus YHR129C, strain ARP1, stronger effect = lower value 0.976 | locus YHR200W, strain rpn10, stronger effect = lower value 0.979 | locus YIL066C, strain RNR3, stronger effect = lower value 0.942 | locus YIL073C, strain SPO22, stronger effect = lower value 0.924 | locus YIL125W, strain kgd1, stronger effect = lower value 0.95 | locus YIR030C, strain dcg1, stronger effect = lower value 0.972 | locus YJL092W, strain hpr5, stronger effect = lower value 0.936 | locus YJL095W, strain BCK1 (second series), stronger effect = lower value 0.959 | locus YJL115W, strain asf1, stronger effect = lower value 0.959 | locus YJL129C, strain trk1, stronger effect = lower value 0.933 | locus YJL134W, strain LCB3, stronger effect = lower value 0.988 | locus YJL154C, strain vps35, stronger effect = lower value 0.96 | locus YJL164C, strain tpk1, stronger effect = lower value 0.922 | locus YJL166W, strain qcr8, stronger effect = lower value 0.941 | locus YJL168C, strain set2, stronger effect = lower value 0.979 | locus YJL187C, strain SWE1 (second series), stronger effect = lower value 0.973 | locus YJL187C, strain SWE1, stronger effect = lower value 0.966 | locus YJR043C, strain POL32, stronger effect = lower value 0.955 | locus YJR066W, strain TOR1, stronger effect = lower value 0.906
active: locus YDR137W, strain rgp1, stronger effect = lower value 0.714 | locus YDR502C, strain sam2, stronger effect = lower value 0.918 | locus YER155C, strain BEM2 (second series), stronger effect = lower value 0.716 | locus YHR013C, strain ard1, stronger effect = lower value 1.31 [resistant] | locus YHR142W, strain chs7, stronger effect = lower value 0.828
